Measurements taken from the supplement of paper PMC10849652.
The full data set covers some 7,900 targets. This sample favours those with a hit. About 0.6% of all pairs of compound and target were hits.

Legend:
Assay in all cases: log2 fold change, soluble protein after heating vs DMSO (PISA); higher = thermal stabilisation; K562 cells, 10 uM, 30 min; active = over 0.2 and 3.5 SD of the protein, either way, in both replicates (recomputed)
[1] = compound: COC1=CC=C(C=C1)CN2C=CC3=C2C=C(C=C3)C(=O)NO
Method in brief: (§1)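 Quantification of soluble protein used TMTpro 16plex LC-MS/MS, with channel sums equalised. Samples were the supernatant after 21,000xg for 90 min of pooled aliquots from K562 cells (2×10^6 cells/mL) treated with 10 μM compound for 30 min, heated for 3 min over 48°C-58°C, and extracted in PBS with 0.5% NP-40 at 4°C. Values, from duplicates, describe thermal stability against control samples on a log2 fold-change scale.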

filanesib = compound: CON(C)C(=O)N1N=C(c2cc(F)ccc2F)S[C@@]1(CCCN)c1ccccc1 [filanesib]
Method in brief: as §1

zotarolimus = compound: CO[C@H]1C[C@@H]2CC[C@@H](C)[C@@](O)(O2)C(=O)C(=O)N2CCCC[C@H]2C(=O)O[C@H]([C@H](C)C[C@@H]2CC[C@H](n3cnnn3)[C@H](OC)C2)CC(=O)[C@H](C)/C=C(\C)[C@@H](O)[C@@H](OC)C(=O)[C@H](C)C[C@H](C)/C=C/C=C/C=C/1C [zotarolimus]
Method in brief: as §1

idasanutlin = compound: COc1cc(C(=O)O)ccc1NC(=O)[C@@H]1N[C@@H](CC(C)(C)C)[C@](C#N)(c2ccc(Cl)cc2F)[C@H]1c1cccc(Cl)c1F [idasanutlin]
Method in brief: as §1

alisertib = compound: COc1cc(Nc2ncc3c(n2)-c2ccc(Cl)cc2C(c2c(F)cccc2OC)=NC3)ccc1C(=O)O [alisertib]
Method in brief: as §1

[2] = compound: COc1cc2nc(-c3cc(F)ccc3O)nc(N[C@@H]3CNC[C@H]3C(C)(C)O)c2cc1OC
Method in brief: as §1

gefitinib = compound: COc1cc2ncnc(Nc3ccc(F)c(Cl)c3)c2cc1OCCCN1CCOCC1 [gefitinib]
Method in brief: as §1

[3] = compound: COc1cccc2cc(-c3nc([C@H]4CC[C@H](C(=O)O)CC4)n4ncnc(N)c34)[nH]c12
Method in brief: as §1

lapatinib = compound: CS(=O)(=O)CCNCc1ccc(-c2ccc3ncnc(Nc4ccc(OCc5cccc(F)c5)c(Cl)c4)c3c2)o1 [lapatinib]
Method in brief: as §1

pictilisib = compound: CS(=O)(=O)N1CCN(Cc2cc3nc(-c4cccc5[nH]ncc45)nc(N4CCOCC4)c3s2)CC1 [pictilisib]
Method in brief: as §1

[4] = compound: CS(=O)(=O)c1ccc(-c2cnc(N)c(C(=O)Nc3ccccc3)n2)cc1
Method in brief: as §1

crizotinib = compound: C[C@@H](Oc1cc(-c2cnn(C3CCNCC3)c2)cnc1N)c1c(Cl)ccc(F)c1Cl [crizotinib]
Method in brief: as §1

[5] = compound: C[C@@H]1COCCN1C2=NC(=NC(=C2)C3(CC3)S(=O)(=O)C)C4=C5C=CNC5=CC=C4
Method in brief: as §1

[6] = compound: C[C@H](C1=CC=C(C=C1)C(=O)NC2=C3C=CNC3=NC=C2)N
Method in brief: as §1

duvelisib = compound: C[C@H](Nc1ncnc2nc[nH]c12)c1cc2cccc(Cl)c2c(=O)n1-c1ccccc1 [duvelisib]
Method in brief: as §1

gandotinib = compound: Cc1cc(Nc2cc(CN3CCOCC3)c3nc(C)c(Cc4ccc(Cl)cc4F)n3n2)n[nH]1 [gandotinib]
Method in brief: as §1

tozasertib = compound: Cc1cc(Nc2cc(N3CCN(C)CC3)nc(Sc3ccc(NC(=O)C4CC4)cc3)n2)n[nH]1 [tozasertib]
Method in brief: as §1

[7] = compound: Cc1cc(SCc2sc(-c3ccc(C(F)(F)F)cc3)nc2C)ccc1OCC(=O)O
Method in brief: as §1

doramapimod = compound: Cc1ccc(-n2nc(C(C)(C)C)cc2NC(=O)Nc2ccc(OCCN3CCOCC3)c3ccccc23)cc1 [doramapimod]
Method in brief: as §1

ispinesib = compound: Cc1ccc(C(=O)N(CCCN)[C@@H](c2nc3cc(Cl)ccc3c(=O)n2Cc2ccccc2)C(C)C)cc1 [ispinesib]
Method in brief: as §1

Measured: log2 fold change

IPO11 isoform 2 (UniProt Q9UI26)
Chain of UniProt Q9UI26 (Q9UI26 whole entry, looked up): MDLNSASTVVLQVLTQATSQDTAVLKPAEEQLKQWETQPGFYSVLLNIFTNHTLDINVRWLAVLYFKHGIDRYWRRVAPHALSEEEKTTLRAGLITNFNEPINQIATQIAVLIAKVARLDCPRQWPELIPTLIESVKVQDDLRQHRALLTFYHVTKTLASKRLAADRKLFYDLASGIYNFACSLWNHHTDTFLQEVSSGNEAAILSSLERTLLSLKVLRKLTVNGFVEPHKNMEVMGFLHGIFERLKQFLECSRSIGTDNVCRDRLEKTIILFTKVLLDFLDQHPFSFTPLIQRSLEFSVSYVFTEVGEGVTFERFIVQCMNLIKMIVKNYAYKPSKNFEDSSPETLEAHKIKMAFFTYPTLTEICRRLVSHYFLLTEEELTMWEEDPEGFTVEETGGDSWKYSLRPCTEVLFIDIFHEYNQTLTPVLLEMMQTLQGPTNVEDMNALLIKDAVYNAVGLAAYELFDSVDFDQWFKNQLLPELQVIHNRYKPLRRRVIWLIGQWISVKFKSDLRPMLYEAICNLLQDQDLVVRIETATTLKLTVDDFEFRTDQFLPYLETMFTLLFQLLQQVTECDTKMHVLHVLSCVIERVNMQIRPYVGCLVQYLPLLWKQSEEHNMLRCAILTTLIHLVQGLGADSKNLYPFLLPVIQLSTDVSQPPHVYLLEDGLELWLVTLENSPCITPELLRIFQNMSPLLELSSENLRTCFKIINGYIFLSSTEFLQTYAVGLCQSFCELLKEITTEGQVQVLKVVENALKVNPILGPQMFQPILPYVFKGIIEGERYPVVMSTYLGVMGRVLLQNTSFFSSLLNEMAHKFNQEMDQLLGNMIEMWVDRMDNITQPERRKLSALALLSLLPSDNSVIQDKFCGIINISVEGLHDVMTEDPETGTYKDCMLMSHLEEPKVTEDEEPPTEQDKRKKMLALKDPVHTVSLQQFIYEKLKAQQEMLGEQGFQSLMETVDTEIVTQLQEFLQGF
inactive: [1] 0.036 | filanesib -0.045 | zotarolimus 0.002 | idasanutlin -0.087 | alisertib -0.023 | [2] -0.006 | gefitinib -0.049 | [3] 0.04 | lapatinib 0.005 | pictilisib 0.028 | [4] 0.037 | crizotinib 0 | [5] -0.015 | [6] -0.082 | duvelisib 0.041 | gandotinib -0.076 | tozasertib 0.025 | [7] 0.007 | doramapimod -0.028 | ispinesib 0.051

MICU2 (UniProt Q8IYU8)
Chain of UniProt Q8IYU8 (Q8IYU8 whole entry, looked up): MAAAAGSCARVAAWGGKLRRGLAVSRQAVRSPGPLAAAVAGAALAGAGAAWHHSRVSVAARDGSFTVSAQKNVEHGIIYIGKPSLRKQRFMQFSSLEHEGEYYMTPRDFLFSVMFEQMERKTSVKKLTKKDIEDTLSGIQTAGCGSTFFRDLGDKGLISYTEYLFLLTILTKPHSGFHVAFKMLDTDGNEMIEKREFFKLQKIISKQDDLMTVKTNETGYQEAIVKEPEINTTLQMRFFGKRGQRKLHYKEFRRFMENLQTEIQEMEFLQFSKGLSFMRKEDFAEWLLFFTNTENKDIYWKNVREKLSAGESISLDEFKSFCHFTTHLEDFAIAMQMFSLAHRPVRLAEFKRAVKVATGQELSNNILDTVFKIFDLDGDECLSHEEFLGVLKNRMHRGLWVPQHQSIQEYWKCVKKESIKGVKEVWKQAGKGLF
inactive: [1] 0.067 | filanesib -0.089 | zotarolimus -0.142 | idasanutlin 0.022 | alisertib -0.067 | [2] -0.21 | gefitinib 0.038 | [3] -0.031 | lapatinib -0.031 | pictilisib 0.005 | [4] 0.014 | crizotinib -0.173 | [5] -0.026 | [6] 0.108 | duvelisib -0.045 | gandotinib -0.062 | tozasertib -0.036 | [7] 0.035 | doramapimod -0.009 | ispinesib -0.213

IPO13 (UniProt O94829)
Chain of UniProt O94829 (O94829 whole entry, looked up): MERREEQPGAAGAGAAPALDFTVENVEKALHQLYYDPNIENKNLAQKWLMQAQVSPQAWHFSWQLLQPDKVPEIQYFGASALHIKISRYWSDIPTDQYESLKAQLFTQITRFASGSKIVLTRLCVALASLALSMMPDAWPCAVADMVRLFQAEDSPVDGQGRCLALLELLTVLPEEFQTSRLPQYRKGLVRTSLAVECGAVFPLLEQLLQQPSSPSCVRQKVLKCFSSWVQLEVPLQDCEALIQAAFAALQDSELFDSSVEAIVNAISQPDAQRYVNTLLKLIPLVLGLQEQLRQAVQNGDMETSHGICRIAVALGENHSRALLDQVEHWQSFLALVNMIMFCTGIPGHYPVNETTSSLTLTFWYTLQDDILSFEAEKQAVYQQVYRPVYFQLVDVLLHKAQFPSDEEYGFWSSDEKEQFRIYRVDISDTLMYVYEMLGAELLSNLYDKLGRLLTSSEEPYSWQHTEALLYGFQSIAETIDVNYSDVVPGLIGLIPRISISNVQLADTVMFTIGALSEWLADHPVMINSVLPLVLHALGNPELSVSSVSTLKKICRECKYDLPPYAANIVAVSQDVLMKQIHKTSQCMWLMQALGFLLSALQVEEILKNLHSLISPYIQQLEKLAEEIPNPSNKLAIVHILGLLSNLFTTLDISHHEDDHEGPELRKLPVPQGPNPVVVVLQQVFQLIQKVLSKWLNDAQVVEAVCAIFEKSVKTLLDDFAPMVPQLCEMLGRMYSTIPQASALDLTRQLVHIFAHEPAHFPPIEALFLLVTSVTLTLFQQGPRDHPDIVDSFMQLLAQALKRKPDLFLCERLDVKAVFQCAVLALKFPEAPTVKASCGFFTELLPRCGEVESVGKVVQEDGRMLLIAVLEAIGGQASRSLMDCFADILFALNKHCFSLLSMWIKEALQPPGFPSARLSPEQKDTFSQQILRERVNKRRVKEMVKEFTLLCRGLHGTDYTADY
inactive: [1] -0.017 | filanesib -0.144 | zotarolimus -0.039 | idasanutlin -0.038 | alisertib 0.021 | [2] -0.024 | gefitinib -0.047 | [3] 0.008 | lapatinib 0.038 | pictilisib 0.109 | [4] -0.042 | crizotinib -0.134 | [5] 0.016 | [6] -0.028 | duvelisib 0.04 | gandotinib -0.234 | tozasertib 0.001 | [7] 0.01 | doramapimod 0.023 | ispinesib -0.13

LRRFIP1 (UniProt Q32MZ4)
Chain of UniProt Q32MZ4 (Q32MZ4 whole entry, looked up): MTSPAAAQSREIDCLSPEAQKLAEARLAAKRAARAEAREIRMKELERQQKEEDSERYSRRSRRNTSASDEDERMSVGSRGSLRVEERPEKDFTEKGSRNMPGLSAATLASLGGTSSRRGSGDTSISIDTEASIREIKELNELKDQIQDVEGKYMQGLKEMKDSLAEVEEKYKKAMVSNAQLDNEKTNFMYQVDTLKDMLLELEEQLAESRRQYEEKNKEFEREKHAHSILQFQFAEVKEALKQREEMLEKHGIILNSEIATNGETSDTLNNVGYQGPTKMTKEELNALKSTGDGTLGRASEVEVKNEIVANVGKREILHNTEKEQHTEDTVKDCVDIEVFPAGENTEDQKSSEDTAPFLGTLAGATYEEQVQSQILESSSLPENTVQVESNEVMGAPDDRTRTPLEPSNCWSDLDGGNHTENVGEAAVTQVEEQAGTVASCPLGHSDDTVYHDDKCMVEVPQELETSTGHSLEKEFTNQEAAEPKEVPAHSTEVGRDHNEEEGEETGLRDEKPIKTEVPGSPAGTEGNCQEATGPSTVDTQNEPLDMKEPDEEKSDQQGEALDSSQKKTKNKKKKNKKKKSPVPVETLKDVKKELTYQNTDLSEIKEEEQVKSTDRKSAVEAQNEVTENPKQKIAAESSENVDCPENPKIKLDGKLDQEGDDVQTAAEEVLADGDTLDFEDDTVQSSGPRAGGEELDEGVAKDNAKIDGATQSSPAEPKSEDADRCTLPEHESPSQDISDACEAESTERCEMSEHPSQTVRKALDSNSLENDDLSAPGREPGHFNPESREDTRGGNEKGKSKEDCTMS
inactive: [1] -0.014 | filanesib 0.022 | zotarolimus -0.034 | idasanutlin 0.019 | alisertib -0.031 | [2] 0.023 | gefitinib -0.007 | [3] 0.025 | lapatinib -0.012 | pictilisib -0.027 | [4] -0.005 | crizotinib 0.037 | [5] 0 | [6] 0.025 | duvelisib 0.011 | gandotinib 0.056 | tozasertib -0.027 | [7] -0.059 | doramapimod -0.025 | ispinesib -0.019

LARP1 (UniProt Q6PKG0)
inactive: [1] 0 | filanesib 0.048 | zotarolimus -0.048 | idasanutlin 0.089 | alisertib 0.137 | [2] -0.001 | gefitinib -0.049 | [3] -0.161 | lapatinib 0.023 | pictilisib -0.152 | [4] -0.04 | crizotinib -0.097 | [5] -0.172 | [6] 0.134 | duvelisib -0.121 | gandotinib 0.026 | tozasertib -0.001 | [7] 0.01 | doramapimod 0.06 | ispinesib -0.166

ILF3 isoform 7 (UniProt Q12906)
Chain of UniProt Q12906 (Q12906 whole entry, looked up): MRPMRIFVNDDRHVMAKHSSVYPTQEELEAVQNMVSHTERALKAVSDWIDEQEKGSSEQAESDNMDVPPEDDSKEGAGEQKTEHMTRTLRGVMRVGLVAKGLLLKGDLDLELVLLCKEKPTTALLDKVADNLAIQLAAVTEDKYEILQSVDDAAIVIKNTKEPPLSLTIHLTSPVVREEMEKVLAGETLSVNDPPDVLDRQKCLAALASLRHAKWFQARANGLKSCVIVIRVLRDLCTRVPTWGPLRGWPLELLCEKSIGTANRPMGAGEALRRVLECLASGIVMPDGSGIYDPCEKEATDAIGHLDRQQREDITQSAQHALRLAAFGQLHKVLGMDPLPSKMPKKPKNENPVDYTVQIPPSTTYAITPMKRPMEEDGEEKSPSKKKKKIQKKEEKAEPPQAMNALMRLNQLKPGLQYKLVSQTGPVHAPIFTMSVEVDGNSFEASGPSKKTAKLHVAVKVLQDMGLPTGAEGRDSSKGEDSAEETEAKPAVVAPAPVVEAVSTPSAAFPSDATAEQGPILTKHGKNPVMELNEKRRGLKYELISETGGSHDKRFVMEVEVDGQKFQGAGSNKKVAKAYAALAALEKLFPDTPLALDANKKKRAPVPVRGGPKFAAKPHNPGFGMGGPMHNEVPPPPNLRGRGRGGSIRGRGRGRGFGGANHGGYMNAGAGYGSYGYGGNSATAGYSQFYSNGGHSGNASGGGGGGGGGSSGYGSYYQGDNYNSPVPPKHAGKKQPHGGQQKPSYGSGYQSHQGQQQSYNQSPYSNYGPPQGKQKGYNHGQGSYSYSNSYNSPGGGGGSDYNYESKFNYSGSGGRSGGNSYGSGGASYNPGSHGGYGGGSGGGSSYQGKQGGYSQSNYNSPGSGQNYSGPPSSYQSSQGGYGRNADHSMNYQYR
inactive: [1] 0.022 | filanesib 0.213 | zotarolimus -0.047 | idasanutlin 0.095 | alisertib -0.061 | [2] 0.174 | gefitinib -0.022 | [3] -0.06 | lapatinib 0 | pictilisib 0.018 | [4] -0.159 | crizotinib -0.074 | [5] -0.181 | [6] 0.286 | duvelisib -0.092 | gandotinib 0.1 | tozasertib 0.039 | [7] -0.001 | doramapimod 0.118 | ispinesib 0.034

MAPK12 (UniProt P53778)
Chain of UniProt P53778 (P53778 whole entry, looked up): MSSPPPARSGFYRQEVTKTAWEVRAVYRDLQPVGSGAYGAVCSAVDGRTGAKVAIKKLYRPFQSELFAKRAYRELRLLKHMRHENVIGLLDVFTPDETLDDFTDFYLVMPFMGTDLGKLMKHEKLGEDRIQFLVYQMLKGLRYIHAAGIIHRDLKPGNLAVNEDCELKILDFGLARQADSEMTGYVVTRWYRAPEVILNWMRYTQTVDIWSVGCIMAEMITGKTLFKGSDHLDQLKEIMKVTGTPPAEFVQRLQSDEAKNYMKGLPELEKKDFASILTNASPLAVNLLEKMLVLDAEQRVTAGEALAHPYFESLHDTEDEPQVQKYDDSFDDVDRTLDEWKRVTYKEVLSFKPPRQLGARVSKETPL
inactive: [1] 0.066 | filanesib -0.062 | zotarolimus 0.026 | idasanutlin -0.072 | alisertib -0.115 | [2] 0.084 | gefitinib -0.269 | [3] 0.093 | lapatinib -0.056 | pictilisib 0.062 | [4] -0.005 | [5] 0.105 | [6] -0.106 | duvelisib -0.005 | gandotinib 0.037 | tozasertib 0.099 | [7] 0.01 | ispinesib -0.036

KIF11 (UniProt P52732)
active: filanesib 1.1 | ispinesib 0.761
inactive: [1] -0.004 | zotarolimus 0.074 | idasanutlin 0.026 | alisertib 0.011 | [2] 0.043 | gefitinib -0.002 | [3] -0.063 | lapatinib -0.018 | pictilisib 0.046 | [4] 0.034 | crizotinib -0.091 | [5] -0.029 | [6] 0.207 | duvelisib -0.007 | gandotinib -0.018 | tozasertib 0.12 | [7] 0.19 | doramapimod 0.13

LYN (UniProt P07948)
Chain of UniProt P07948 (P07948 whole entry, looked up): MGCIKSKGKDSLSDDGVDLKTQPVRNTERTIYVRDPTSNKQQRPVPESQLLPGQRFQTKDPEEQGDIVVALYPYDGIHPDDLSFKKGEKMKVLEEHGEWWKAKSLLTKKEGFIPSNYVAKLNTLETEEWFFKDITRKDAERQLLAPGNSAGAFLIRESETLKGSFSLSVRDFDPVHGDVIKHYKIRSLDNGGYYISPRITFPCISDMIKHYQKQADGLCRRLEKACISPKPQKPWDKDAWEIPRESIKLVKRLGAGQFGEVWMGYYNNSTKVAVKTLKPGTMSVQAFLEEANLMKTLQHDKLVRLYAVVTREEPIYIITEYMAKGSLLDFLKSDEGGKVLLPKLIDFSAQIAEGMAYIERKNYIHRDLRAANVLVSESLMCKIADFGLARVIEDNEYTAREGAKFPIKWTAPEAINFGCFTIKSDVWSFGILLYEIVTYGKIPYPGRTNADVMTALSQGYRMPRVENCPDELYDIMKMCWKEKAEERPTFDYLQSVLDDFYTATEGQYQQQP
inactive: [1] -0.074 | filanesib 0.021 | zotarolimus 0.07 | idasanutlin -0.01 | alisertib 0.002 | [2] 0.259 | gefitinib -0.036 | [3] 0.081 | lapatinib 0.011 | pictilisib 0.112 | [4] -0.023 | crizotinib -0.142 | [5] -0.101 | [6] -0.01 | duvelisib 0.118 | gandotinib -0.015 | tozasertib -0.085 | [7] 0.132 | doramapimod 0.065 | ispinesib -0.094
